About 83,000 compounds went through this panel and 20% of them were active in at least one assay; those are over-represented in the sample as a whole.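 Cell lines were cultured in 96-well plates, exposed to a single compound concentration, and assessed for percent growth 48 hours later.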 The source made the active and inactive calls. Rule for the calls: active = growth percent below 10; inactive = the rest.
These compounds were tested on MCF7 breast (assay: NCI-60 one-dose screen, 48 h (100 = growth as untreated, 0 = no growth, -100 = all killed)). Settings: 10 µM unless noted.

Structure (SMILES)	growth
COC(=O)[C@@H](Cc1c[nH]c2ccccc12)NC(=O)CCCCOc1cc(O)c2c(=O)cc(-c3ccccc3)oc2c1	94.9% (inactive)
CCOC(=O)c1cnc2c(-c3ccc(Cl)c(Cl)c3)cnn2c1	82.8% (inactive)
O=C(Nc1cccc(Cl)c1)Nc1nc2cc([N+](=O)[O-])ccc2o1	36.8% (inactive)
CCOP(=O)(OCC)OC[C@]12CCC(C)(C)CC1C1=CC[C@@H]3[C@@]4(C)CCCNC(C)(C)[C@@H]4CC[C@@]3(C)[C@]1(C)CC2 (stereo partly drawn)	35.1% (inactive)
CS(=O)(=O)c1ccc(/C(=N/N=C(N)N)c2ccc(Cl)cc2)cc1	32.8% (inactive)
O=c1nc(Nc2ccc([N+](=O)[O-])cc2O)sc2ccccc12	18.1% (inactive)
O=C1C(SCc2ccccc2)=C(Cl)CN1c1ccc(Cl)cc1	25.7% (inactive)
CCCC/C(=C\c1ccc(O)c(O)c1)C(=O)NC(Cc1ccccc1)C(=O)C(=O)NCCc1ccc(OC)cc1 (stereo not drawn)	95% (inactive)
COc1ccc(-c2cc(-c3ccc(N4CCOCC4)cc3)n3c(n2)nc2ccccc23)cc1OC	90.1% (inactive)
C#C[C@]1(O)CC[C@H]2[C@@H]3CC=C4c5sc(Nc6ccc(C)cn6)nc5CC[C@]4(C)[C@H]3CC[C@@]21C	-68.9% (active)
CS(=O)(=O)c1ccc(/C(=N/N=C(N)N)c2ccc(F)cc2)cc1	15.1% (inactive)
CC(=O)Nc1ccccc1-c1nc2ccccc2s1	97.6% (inactive)
COc1ccc(/C=N/NC(=O)c2c(N)nn(C)c2Nc2ccccc2)cc1Oc1ccccc1	75.3% (inactive)
C=C(C)[C@@H]1CC[C@]2(COP(=O)(OCC)OCC)CC[C@]3(C)[C@H](CC[C@@H]4[C@@]5(C)CC[C@H](OP(=O)(OCC)OCC)C(C)(C)[C@@H]5CC[C@]43C)[C@@H]12	0.255% (active)
N#Cc1c(-c2cccs2)cc(-c2cnccn2)nc1SCC(=O)N/N=C/c1ccccc1	19.4% (inactive)
COc1cccc2c1[C@H](OC)[C@]13O[C@@]1(C2=O)[C@H](O)[C@H](C)[C@@](O)(C(=O)[C@@H]1O[C@H]1C)[C@@H]3O	-21.3% (active)
C#CCN(C)CCCOc1ccc(NCc2ccc(C(=O)NO)cc2)cc1Cl	18% (inactive)
CCN(CC)c1ccc(/C=N/NC(=O)c2ccc(NS(C)(=O)=O)cc2)cc1	9.25% (active)
COc1ccc2c(c1)c(-c1nnc(N)nc1-c1c[nH]c3ccc(F)cc13)cn2C	18.9% (inactive)
Cc1ccc(S(=O)(=O)NCCCNc2nccc(-c3[nH]c(-c4ccccc4)nc3-c3ccc(F)c(O)c3)n2)cc1	73.5% (inactive)

Structure (SMILES)	growth
COc1ccc(-c2c(C(N)=O)c(N)n(Cc3nc4ccccc4[nH]3)c(=O)c2C#N)c(OC)c1	76.5% (inactive)
Brc1ccc2[nH]cc(-c3nn4cc(-c5nccs5)nc4s3)c2c1	33.9% (inactive)
CNc1sc(S(=O)(=O)NC)nc1S(=O)(=O)c1ccc(C)cc1	87.6% (inactive)
COc1ccc(C(=NNS(=O)(=O)c2ccc(C)cc2)c2ccccc2)cc1OC	91.4% (inactive)
N#Cc1c(-c2cccs2)cc(-c2cnccn2)nc1SCC(=O)N/N=C/c1ccncc1	92.5% (inactive)
Cc1ncn(-c2ccc(/C=N/Nc3ccnc4cc(Cl)ccc34)cc2)c1C	-69.1% (active)
C#Cc1nc(/C=C/C(=O)NO)cs1	62.6% (inactive)
CCS(=O)(=O)Nc1ccc(C(=O)CC2(O)C(=O)Nc3ccccc32)cc1 (stereo not drawn)	92.3% (inactive)
C1=CC(c2nn3c(-c4ccccc4)nnc3s2)=Cc2ccccc2O1	30.7% (inactive)
Cc1[nH]c(C(=O)Nc2ccc(C(N)=O)cc2N2CCOC(C)C2)c(Cl)c1Cl (stereo not drawn)	93% (inactive)
O=C(/C=C/c1ccccc1)c1cccc(O)c1	14% (inactive)
COC(=O)CCCNCCCn1ccc2cc(NCc3cccc(-c4ccccc4)c3C)ccc21	56.9% (inactive)
C/C(=N\NC(=O)/C=C/CC(=O)O)c1nnn(-c2ccc([N+](=O)[O-])cc2)c1C	97.8% (inactive)
O=C(/C=C/c1ccc(F)cc1)Nc1cccc2cccnc12	6.92% (active)
CC(C)NC(=O)c1cc(-c2ccc(NC(=O)Nc3ccc(F)cc3)cc2)nc2cccnc12	79.9% (inactive)
O=C(/C=C/c1cccc(C(F)(F)F)c1)Nc1cccc(C(F)(F)F)c1	30.9% (inactive)
Clc1ccc(CSc2nnc(-c3ccc(Cl)cc3)n2-c2ccccc2)cc1	84.5% (inactive)
COc1ccc(/C=N/N=C(/c2ccccc2)c2ccc3nc(-c4ccc(Cl)cc4)[nH]c3c2)cc1	72% (inactive)
N#Cc1cnc2ccc(-c3cnc4n[nH]nc4c3)cc2c1N1CCc2cc(F)c(Cl)cc21	8.34% (active)

What follows are compounds tested on HCT-116 colon in the same assay as above. Settings: 10 µM unless noted.

Structure (SMILES)	growth
COC(=O)[C@@H](Cc1c[nH]c2ccccc12)NC(=O)CCCCOc1cc(O)c2c(=O)cc(-c3ccccc3)oc2c1	92.1% (inactive)
CCOC(=O)c1cnc2c(-c3ccc(Cl)c(Cl)c3)cnn2c1	62.7% (inactive)
O=C(Nc1cccc(Cl)c1)Nc1nc2cc([N+](=O)[O-])ccc2o1	26.8% (inactive)
CCOP(=O)(OCC)OC[C@]12CCC(C)(C)CC1C1=CC[C@@H]3[C@@]4(C)CCCNC(C)(C)[C@@H]4CC[C@@]3(C)[C@]1(C)CC2 (stereo partly drawn)	20.4% (inactive)
CS(=O)(=O)c1ccc(/C(=N/N=C(N)N)c2ccc(Cl)cc2)cc1	73.8% (inactive)
O=c1nc(Nc2ccc([N+](=O)[O-])cc2O)sc2ccccc12	20.2% (inactive)
O=C1C(SCc2ccccc2)=C(Cl)CN1c1ccc(Cl)cc1	89.7% (inactive)
CCCC/C(=C\c1ccc(O)c(O)c1)C(=O)NC(Cc1ccccc1)C(=O)C(=O)NCCc1ccc(OC)cc1 (stereo not drawn)	92.4% (inactive)
COc1ccc(-c2cc(-c3ccc(N4CCOCC4)cc3)n3c(n2)nc2ccccc23)cc1OC	96% (inactive)
C#C[C@]1(O)CC[C@H]2[C@@H]3CC=C4c5sc(Nc6ccc(C)cn6)nc5CC[C@]4(C)[C@H]3CC[C@@]21C	5.1% (active)
CS(=O)(=O)c1ccc(/C(=N/N=C(N)N)c2ccc(F)cc2)cc1	33.7% (inactive)
CC(=O)Nc1ccccc1-c1nc2ccccc2s1	95.3% (inactive)
COc1ccc(/C=N/NC(=O)c2c(N)nn(C)c2Nc2ccccc2)cc1Oc1ccccc1	79.8% (inactive)
C=C(C)[C@@H]1CC[C@]2(COP(=O)(OCC)OCC)CC[C@]3(C)[C@H](CC[C@@H]4[C@@]5(C)CC[C@H](OP(=O)(OCC)OCC)C(C)(C)[C@@H]5CC[C@]43C)[C@@H]12	6.75% (active)
N#Cc1c(-c2cccs2)cc(-c2cnccn2)nc1SCC(=O)N/N=C/c1ccccc1	-23.6% (active)
COc1cccc2c1[C@H](OC)[C@]13O[C@@]1(C2=O)[C@H](O)[C@H](C)[C@@](O)(C(=O)[C@@H]1O[C@H]1C)[C@@H]3O	-26.8% (active)
C#CCN(C)CCCOc1ccc(NCc2ccc(C(=O)NO)cc2)cc1Cl	10.7% (inactive)
CCN(CC)c1ccc(/C=N/NC(=O)c2ccc(NS(C)(=O)=O)cc2)cc1	21.3% (inactive)
COc1ccc2c(c1)c(-c1nnc(N)nc1-c1c[nH]c3ccc(F)cc13)cn2C	21.4% (inactive)
Cc1ccc(S(=O)(=O)NCCCNc2nccc(-c3[nH]c(-c4ccccc4)nc3-c3ccc(F)c(O)c3)n2)cc1	69.6% (inactive)

Structure (SMILES)	growth
COc1ccc(-c2c(C(N)=O)c(N)n(Cc3nc4ccccc4[nH]3)c(=O)c2C#N)c(OC)c1	104% (inactive)
Brc1ccc2[nH]cc(-c3nn4cc(-c5nccs5)nc4s3)c2c1	-81.7% (active)
CNc1sc(S(=O)(=O)NC)nc1S(=O)(=O)c1ccc(C)cc1	100% (inactive)
COc1ccc(C(=NNS(=O)(=O)c2ccc(C)cc2)c2ccccc2)cc1OC	96.3% (inactive)
N#Cc1c(-c2cccs2)cc(-c2cnccn2)nc1SCC(=O)N/N=C/c1ccncc1	101% (inactive)
Cc1ncn(-c2ccc(/C=N/Nc3ccnc4cc(Cl)ccc34)cc2)c1C	-83.6% (active)
C#Cc1nc(/C=C/C(=O)NO)cs1	23.8% (inactive)
CCS(=O)(=O)Nc1ccc(C(=O)CC2(O)C(=O)Nc3ccccc32)cc1 (stereo not drawn)	104% (inactive)
C1=CC(c2nn3c(-c4ccccc4)nnc3s2)=Cc2ccccc2O1	41.1% (inactive)
Cc1[nH]c(C(=O)Nc2ccc(C(N)=O)cc2N2CCOC(C)C2)c(Cl)c1Cl (stereo not drawn)	92% (inactive)
O=C(/C=C/c1ccccc1)c1cccc(O)c1	80% (inactive)
COC(=O)CCCNCCCn1ccc2cc(NCc3cccc(-c4ccccc4)c3C)ccc21	53% (inactive)
C/C(=N\NC(=O)/C=C/CC(=O)O)c1nnn(-c2ccc([N+](=O)[O-])cc2)c1C	97.9% (inactive)
O=C(/C=C/c1ccc(F)cc1)Nc1cccc2cccnc12	95.9% (inactive)
CC(C)NC(=O)c1cc(-c2ccc(NC(=O)Nc3ccc(F)cc3)cc2)nc2cccnc12	95.5% (inactive)
O=C(/C=C/c1cccc(C(F)(F)F)c1)Nc1cccc(C(F)(F)F)c1	21% (inactive)
Clc1ccc(CSc2nnc(-c3ccc(Cl)cc3)n2-c2ccccc2)cc1	75.3% (inactive)
COc1ccc(/C=N/N=C(/c2ccccc2)c2ccc3nc(-c4ccc(Cl)cc4)[nH]c3c2)cc1	75.4% (inactive)
N#Cc1cnc2ccc(-c3cnc4n[nH]nc4c3)cc2c1N1CCc2cc(F)c(Cl)cc21	23.7% (inactive)

— PubChem BioAssay (NCI)
